Reference: PubChem BioAssay (Tox21)
Records with an inconclusive call do not appear. Where a call stands in place of a potency, no number is given. A number with no mark means an inactive call. Active and inactive are the calls of the source. The call rests on the fitted dose curve; in most records, active means well fitted inhibition curve with a large enough effect in the signal ratio in the repeat runs, with a control signal flat; inconclusive means weak or mixed curves, or effect the other way; inactive means flat fitted curve, though single readings scatter; the % refers to the signal ratio.
Potency means the concentration at half of the fitted maximal effect.

What follows are compounds tested against D(2) dopamine receptor (Homo sapiens) (UniProt P14416) (assay: Dopamine D2 receptor (DRD2) small molecule antagonists, cell-based qHTS assay (AID 1963595)). Settings: HEK293-DRD2 cAMP HTRF antagonist mode; series mostly up to 92.4 µM.
D(2) dopamine receptor (Homo sapiens), sequence (P14416 whole entry, looked up): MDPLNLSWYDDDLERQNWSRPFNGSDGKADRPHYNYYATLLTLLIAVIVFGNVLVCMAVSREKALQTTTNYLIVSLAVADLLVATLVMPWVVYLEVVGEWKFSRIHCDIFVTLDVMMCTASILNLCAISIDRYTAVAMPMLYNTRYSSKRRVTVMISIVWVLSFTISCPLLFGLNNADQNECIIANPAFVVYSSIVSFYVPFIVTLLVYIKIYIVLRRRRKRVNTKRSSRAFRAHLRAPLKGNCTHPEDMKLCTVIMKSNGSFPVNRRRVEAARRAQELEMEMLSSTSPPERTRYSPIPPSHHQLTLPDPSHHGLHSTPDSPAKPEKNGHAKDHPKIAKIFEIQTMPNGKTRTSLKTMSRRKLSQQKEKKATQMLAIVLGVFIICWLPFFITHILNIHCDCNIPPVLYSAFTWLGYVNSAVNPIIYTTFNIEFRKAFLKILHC
Method in brief: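 HTRF cAMP read-out at 665 and 620 nm emission (340 nm excitation). Antagonist mode: compounds were tested against 12 nM quinpirole in DRD2-HEK293 cells, with 200 nM NKH477 raising cAMP and 0.1 mM Ro20-1724 blocking its breakdown.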
`CC[N+](C)(CC)CCOC(=O)C1c2ccccc2Oc2ccccc21` was tested, and the Potency was “inactive”.
In the case of `CCCNCCC`, the Potency is reported as “inactive”.
`O=C1CC[C@@H](C(=O)O)N1` was tested, and the Potency was “inactive”.
In the case of `C1C2OC2C2C1C1CC2C2OC12` (stereo not drawn), the Potency is reported as “inactive”.
With `Cc1ccc(C#N)cc1` the Potency was “inactive”.
`CC[C@@]1(c2ccccc2)NC(=O)N(C)C1=O` was tested, and the Potency was “inactive”.
For `CC[C@H]1O[C@]2(CC[C@@H]1C)C[C@@H]1C[C@@H](C/C=C(\C)C[C@@H](C)/C=C/C=C3\CO[C@@H]4[C@H](O)C(C)=C[C@@H](C(=O)O1)[C@]34O)O2`, the Potency was 48.1 µM (active).
With `FC(F)(Cl)C(F)(Cl)Cl` the Potency was “inactive”.
With `CCN(C(=O)N(CC)c1ccccc1)c1ccccc1` the Potency was “inactive”.
For `CCCCCC/C=C/C=O`, the Potency was “inactive”.
In the case of `CCCCCCCCCCO[C@@H]1O[C@H](CO)[C@@H](O)[C@H](O)[C@H]1O`, the Potency is reported as “inactive”.
In the case of `CC(C)COC(=O)CCCCC(=O)OCC(C)C`, the Potency is reported as “inactive”.
With `CCOc1ccc(NC(=O)CC(C)=O)cc1` the Potency was “inactive”.
`CCOC(=O)CC(=O)c1ccccc1` was tested, and the Potency was “inactive”.
In the case of `NCCCC(N)(C(=O)O)C(F)F` (stereo not drawn), the Potency is reported as “inactive”.
For `Cc1ccccc1Br`, the Potency was “inactive”.
`CCCCCCCCS(=O)(=O)O` was tested, and the Potency was “inactive”.
In the case of `CC1(C)SC(C)(C)SC(C)(C)S1`, the Potency is reported as “inactive”.
With `NCCCCCCNCCCCCCN` the Potency was “inactive”.
With `CCN(CC)CCNC(C(=O)OCCC(C)C)c1ccccc1` (stereo not drawn) the Potency was “inactive”.
For `Oc1cc2ccccc2c2ccccc12`, the Potency was 30.6 µM (active).
`CCCCCCCCCCCCCOC(=O)CCSCCC(=O)OCCCCCCCCCCCCC` was tested, and the activity change, negative = inhibition was -7.07% [at 18.9 µM].
With `CC(C)(C)C(=O)CCc1ccc(Cl)cc1` the Potency was “inactive”.
In the case of `CC(C)COC(=O)COc1ccc(Cl)cc1Cl`, the Potency is reported as “inactive”.
With `C=C(C)c1cccc(C(=C)C)c1` the Potency was “inactive”.
`CC(C)(C)C1CCCCC1=O` (stereo not drawn) was tested, and the Potency was “inactive”.
`CC(C)NCC(O)c1cc(O)cc(O)c1` (stereo not drawn) was tested, and the Potency was “inactive”.
With `O=C=NCC1CCCC(CN=C=O)C1` (stereo not drawn) the Potency was “inactive”.
For `NNc1nc(-c2ccccc2)cs1`, the Potency was “inactive”.
For `O=Cc1cc(O)ccc1Br`, the Potency was “inactive”.
`Cc1ccc(C)c([N+](=O)[O-])c1` was tested, and the Potency was “inactive”.
With `Cc1cccc(NC(=S)N(C)C)c1` the Potency was “inactive”.
`COc1ccc(OC)c(Cl)c1` was tested, and the Potency was “inactive”.
